For 42 molecules, binding signal results are on record in article PMC9911399, “Two distinct binding modes provide the RNA-binding protein RbFox with extraordinary sequence specificity”.

Positions count from the first letter of the chain named. Over roughly 16,000 sequences, “ka relative to ugcaugu” has its median near 0.096; the highest 2% begin near 0.35. For the sample, the highest values were picked, then their nearest neighbours and some sequences at random.

T1: RBFOX1 RRM RbFoxmut (Fox-RRM*) (Homo sapiens, UniProt Q9NWB1 109-208, R118D;E147R;N151S;E152T)
T1 sequence: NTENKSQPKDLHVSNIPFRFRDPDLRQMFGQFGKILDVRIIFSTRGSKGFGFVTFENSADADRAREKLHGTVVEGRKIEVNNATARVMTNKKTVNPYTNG

B1: AAGUUAU (DNA:RNA)
RNA: GGGAGACCGGAAUUCAGAUUGUCCAAGUUAUUUAAAUCCCGUCGUAGCCACCA
DNA 1: CAATCTGAATTCCGGTCTCCC
DNA 2: TGGTGGCTACGACGGGATT
B2: GUUUCAU (DNA:RNA)
RNA: B1 RNA with A25G, A26U, G27U, U29C
DNA 1: CAATCTGAATTCCGGTCTCCC
DNA 2: TGGTGGCTACGACGGGATT
B3: UAGCAGU (DNA:RNA)
RNA: B1 RNA with A25U, U28C, U29A, A30G
DNA 1: CAATCTGAATTCCGGTCTCCC
DNA 2: TGGTGGCTACGACGGGATT
B4: CGUACCU (DNA:RNA)
RNA: B1 RNA with A25C, A26G, G27U, U28A, U29C, A30C
DNA 1: CAATCTGAATTCCGGTCTCCC
DNA 2: TGGTGGCTACGACGGGATT
B5: AGCAUAU (DNA:RNA)
RNA: B1 RNA with A26G, G27C, U28A
DNA 1: CAATCTGAATTCCGGTCTCCC
DNA 2: TGGTGGCTACGACGGGATT
B6: AGCCAUG (DNA:RNA)
RNA: B1 RNA with A26G, G27C, U28C, U29A, A30U, U31G
DNA 1: CAATCTGAATTCCGGTCTCCC
DNA 2: TGGTGGCTACGACGGGATT
B7: AGCAUGG (DNA:RNA)
RNA: B1 RNA with A26G, G27C, U28A, A30G, U31G
DNA 1: CAATCTGAATTCCGGTCTCCC
DNA 2: TGGTGGCTACGACGGGATT
B8: AGAUGGU (DNA:RNA)
RNA: B1 RNA with A26G, G27A, U29G, A30G
DNA 1: CAATCTGAATTCCGGTCTCCC
DNA 2: TGGTGGCTACGACGGGATT
B9: AUGGUUG (DNA:RNA)
RNA: B1 RNA with A26U, U28G, A30U, U31G
DNA 1: CAATCTGAATTCCGGTCTCCC
DNA 2: TGGTGGCTACGACGGGATT
B10: AGCAUGU (DNA:RNA)
RNA: B1 RNA with A26G, G27C, U28A, A30G
DNA 1: CAATCTGAATTCCGGTCTCCC
DNA 2: TGGTGGCTACGACGGGATT
B11: UAGCAUA (DNA:RNA)
RNA: B1 RNA with A25U, U28C, U29A, A30U, U31A
DNA 1: CAATCTGAATTCCGGTCTCCC
DNA 2: TGGTGGCTACGACGGGATT
B12: ACCAUGG (DNA:RNA)
RNA: B1 RNA with A26C, G27C, U28A, A30G, U31G
DNA 1: CAATCTGAATTCCGGTCTCCC
DNA 2: TGGTGGCTACGACGGGATT
B13: AUGUUGG (DNA:RNA)
RNA: B1 RNA with A26U, A30G, U31G
DNA 1: CAATCTGAATTCCGGTCTCCC
DNA 2: TGGTGGCTACGACGGGATT
B14: AGCAUUG (DNA:RNA)
RNA: B1 RNA with A26G, G27C, U28A, A30U, U31G
DNA 1: CAATCTGAATTCCGGTCTCCC
DNA 2: TGGTGGCTACGACGGGATT
B15: UAGCAUC (DNA:RNA)
RNA: B1 RNA with A25U, U28C, U29A, A30U, U31C
DNA 1: CAATCTGAATTCCGGTCTCCC
DNA 2: TGGTGGCTACGACGGGATT
B16: UAGCAUG (DNA:RNA)
RNA: B1 RNA with A25U, U28C, U29A, A30U, U31G
DNA 1: CAATCTGAATTCCGGTCTCCC
DNA 2: TGGTGGCTACGACGGGATT
B17: AUUCCUA (DNA:RNA)
RNA: B1 RNA with A26U, G27U, U28C, U29C, A30U, U31A
DNA 1: CAATCTGAATTCCGGTCTCCC
DNA 2: TGGTGGCTACGACGGGATT
B18: ACGGGGG (DNA:RNA)
RNA: B1 RNA with A26C, U28G, U29G, A30G, U31G
DNA 1: CAATCTGAATTCCGGTCTCCC
DNA 2: TGGTGGCTACGACGGGATT
B19: UCCUCGU (DNA:RNA)
RNA: B1 RNA with A25U, A26C, G27C, U29C, A30G
DNA 1: CAATCTGAATTCCGGTCTCCC
DNA 2: TGGTGGCTACGACGGGATT
B20: GUACUCA (DNA:RNA)
RNA: B1 RNA with A25G, A26U, G27A, U28C, A30C, U31A
DNA 1: CAATCTGAATTCCGGTCTCCC
DNA 2: TGGTGGCTACGACGGGATT
B21: CACUACA (DNA:RNA)
RNA: B1 RNA with A25C, G27C, U29A, A30C, U31A
DNA 1: CAATCTGAATTCCGGTCTCCC
DNA 2: TGGTGGCTACGACGGGATT
B22: UUAGGGA (DNA:RNA)
RNA: GGGAGACCGGAAUUCAGAUUGUCCUUAGGGAUUAAAUCCCGUCGUAGCCACCA
DNA 1: CAATCTGAATTCCGGTCTCCC
DNA 2: TGGTGGCTACGACGGGATT
B23: AGCCGCU (DNA:RNA)
RNA: B1 RNA with A26G, G27C, U28C, U29G, A30C
DNA 1: CAATCTGAATTCCGGTCTCCC
DNA 2: TGGTGGCTACGACGGGATT
B24: GCUCAAC (DNA:RNA)
RNA: B1 RNA with A25G, A26C, G27U, U28C, U29A, U31C
DNA 1: CAATCTGAATTCCGGTCTCCC
DNA 2: TGGTGGCTACGACGGGATT
B25: UCGCGAA (DNA:RNA)
RNA: B22 RNA with U26C, A27G, G28C, G30A
DNA 1: CAATCTGAATTCCGGTCTCCC
DNA 2: TGGTGGCTACGACGGGATT
B26: UGACUUG (DNA:RNA)
RNA: B22 RNA with U26G, G28C, G29U, G30U, A31G
DNA 1: CAATCTGAATTCCGGTCTCCC
DNA 2: TGGTGGCTACGACGGGATT
B27: AUCCGCU (DNA:RNA)
RNA: B1 RNA with A26U, G27C, U28C, U29G, A30C
DNA 1: CAATCTGAATTCCGGTCTCCC
DNA 2: TGGTGGCTACGACGGGATT
B28: AAGCAUG (DNA:RNA)
RNA: B1 RNA with U28C, U29A, A30U, U31G
DNA 1: CAATCTGAATTCCGGTCTCCC
DNA 2: TGGTGGCTACGACGGGATT
B29: AAGCAUA (DNA:RNA)
RNA: B1 RNA with U28C, U29A, A30U, U31A
DNA 1: CAATCTGAATTCCGGTCTCCC
DNA 2: TGGTGGCTACGACGGGATT
B30: AAGCAUC (DNA:RNA)
RNA: B1 RNA with U28C, U29A, A30U, U31C
DNA 1: CAATCTGAATTCCGGTCTCCC
DNA 2: TGGTGGCTACGACGGGATT
B31: GCAUGCG (DNA:RNA)
RNA: B22 RNA with U25G, U26C, G28U, G30C, A31G
DNA 1: CAATCTGAATTCCGGTCTCCC
DNA 2: TGGTGGCTACGACGGGATT
B32: GCAUCCC (DNA:RNA)
RNA: B1 RNA with A25G, A26C, G27A, U29C, A30C, U31C
DNA 1: CAATCTGAATTCCGGTCTCCC
DNA 2: TGGTGGCTACGACGGGATT
B33: GAAUGCA (DNA:RNA)
RNA: B22 RNA with U25G, U26A, G28U, G30C
DNA 1: CAATCTGAATTCCGGTCTCCC
DNA 2: TGGTGGCTACGACGGGATT
B34: GCAUGCC (DNA:RNA)
RNA: B22 RNA with U25G, U26C, G28U, G30C, A31C
DNA 1: CAATCTGAATTCCGGTCTCCC
DNA 2: TGGTGGCTACGACGGGATT
B35: GAUUGCA (DNA:RNA)
RNA: B1 RNA with A25G, G27U, U29G, A30C, U31A
DNA 1: CAATCTGAATTCCGGTCTCCC
DNA 2: TGGTGGCTACGACGGGATT
B36: GCCUGCC (DNA:RNA)
RNA: B1 RNA with A25G, A26C, G27C, U29G, A30C, U31C
DNA 1: CAATCTGAATTCCGGTCTCCC
DNA 2: TGGTGGCTACGACGGGATT
B37: GUCCGCA (DNA:RNA)
RNA: B22 RNA with U25G, A27C, G28C, G30C
DNA 1: CAATCTGAATTCCGGTCTCCC
DNA 2: TGGTGGCTACGACGGGATT
B38: CCAUGCC (DNA:RNA)
RNA: B22 RNA with U25C, U26C, G28U, G30C, A31C
DNA 1: CAATCTGAATTCCGGTCTCCC
DNA 2: TGGTGGCTACGACGGGATT
B39: CGAUGCA (DNA:RNA)
RNA: B22 RNA with U25C, U26G, G28U, G30C
DNA 1: CAATCTGAATTCCGGTCTCCC
DNA 2: TGGTGGCTACGACGGGATT
B40: GCAUUAA (DNA:RNA)
RNA: B1 RNA with A25G, A26C, G27A, U31A
DNA 1: CAATCTGAATTCCGGTCTCCC
DNA 2: TGGTGGCTACGACGGGATT
B41: ACAUGCG (DNA:RNA)
RNA: B1 RNA with A26C, G27A, U29G, A30C, U31G
DNA 1: CAATCTGAATTCCGGTCTCCC
DNA 2: TGGTGGCTACGACGGGATT
B42: GCAUGCA (DNA:RNA)
RNA: B22 RNA with U25G, U26C, G28U, G30C
DNA 1: CAATCTGAATTCCGGTCTCCC
DNA 2: TGGTGGCTACGACGGGATT

This test has as its target T1, RBFOX1 RRM RbFoxmut (Fox-RRM*). The test can be described thus: EMSA; HiTS-Eq, 1 nM pool, 10 min; buffer printed only for the single-RNA assays: 10 mM Tris pH 7.5, 150 mM NaCl, 3.4 mM EDTA, 0.001% NP-40, 30 C. The note with it: tags: His6 N-terminal (pET28a); label: 5' 32P. The gist of the method: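 Relative association constants, normalised to the cognate motif, were derived by comparing read counts of each RNA species with those of the control reaction. The RNA sequenced was the free fraction, separated by 8% native PAGE after a 10 min equilibration in 50 µL of 1 nM 5′-radiolabelled RNA (7 randomized nucleotides) with increasing concentrations of purified wild-type or mutant RbFox RRM.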
A general note: Mobility shift assays separate free from complexed probe on a gel.
B1: the binding signal is 0.118 KA relative to UGCAUGU. In the case of B2, the binding signal was 0.132 KA relative to UGCAUGU. Regarding B3, the binding signal was 0.0735 KA relative to UGCAUGU. Consider B4, for which the binding signal is 0.099 KA relative to UGCAUGU. Next, B5: 0.133 KA relative to UGCAUGU. Regarding B6, the binding signal was 0.163 KA relative to UGCAUGU. On to B7, for which the binding signal is 0.538 KA relative to UGCAUGU.

For B8, the binding signal was 0.117 KA relative to UGCAUGU. B9: the binding signal is 0.48 KA relative to UGCAUGU. Turning to B10, the binding signal is 0.713 KA relative to UGCAUGU.

For the molecule B11, the binding signal is 0.0997 KA relative to UGCAUGU. In the case of B12, the binding signal is 0.0839 KA relative to UGCAUGU. Regarding B13, the binding signal was 0.123 KA relative to UGCAUGU. Regarding B14, the binding signal is 0.2 KA relative to UGCAUGU. As for B15, the binding signal was 0.266 KA relative to UGCAUGU. In the case of B16, the binding signal is 0.819 KA relative to UGCAUGU. Turning to B17, the binding signal was 0.098 KA relative to UGCAUGU. As to B18, the binding signal was 0.118 KA relative to UGCAUGU. Turning to B19, the binding signal was 0.124 KA relative to UGCAUGU. Next, B20: 0.095 KA relative to UGCAUGU; B21: 0.13 KA relative to UGCAUGU; B22: 0.0529 KA relative to UGCAUGU. As for B23, the binding signal is 0.0799 KA relative to UGCAUGU. Next, B24: 0.0746 KA relative to UGCAUGU. Regarding B25, the binding signal was 0.105 KA relative to UGCAUGU.

As for B26, the binding signal is 0.272 KA relative to UGCAUGU. With B27, the binding signal was 0.121 KA relative to UGCAUGU.

In the case of B28, the binding signal is 0.715 KA relative to UGCAUGU. Turning to B29, the binding signal is 0.0958 KA relative to UGCAUGU.

With B30, the binding signal was 0.196 KA relative to UGCAUGU. Regarding B31, the binding signal is 0.872 KA relative to UGCAUGU.

Turning to B32, the binding signal was 0.142 KA relative to UGCAUGU.

Take B33: the binding signal was 1.03 KA relative to UGCAUGU. As to B34, the binding signal is 0.651 KA relative to UGCAUGU. In the case of B35, the binding signal was 0.171 KA relative to UGCAUGU. On to B36, for which the binding signal is 0.176 KA relative to UGCAUGU. Regarding B37, the binding signal is 0.107 KA relative to UGCAUGU.

In the case of B38, the binding signal was 0.19 KA relative to UGCAUGU.

For B39, the binding signal is 0.158 KA relative to UGCAUGU.

Regarding B40, the binding signal was 0.141 KA relative to UGCAUGU. For B41, the binding signal is 0.139 KA relative to UGCAUGU. With B42, the binding signal was 0.828 KA relative to UGCAUGU.
